These results are taken from PubChem BioAssay (NCATS).

“And” between values parts separate entries of the source, which are not always exact repeats. Identical values can stand only once. Records with an inconclusive call do not appear. Values without a mark were called inactive. The source made the active and inactive calls. Calls follow the shape of the dose curve; as a rule, active = well fitted curve in the direction sought with a large enough effect; inconclusive = small, poorly fitted or top-dose-only effect, or another doubt; inactive = no such curve, though single readings can be large; an effect the other way counts as inactive or inconclusive.

One assay relates to HeLa. The assay is described as follows: Primary qHTS to identify gynecologic anti-cancer compounds using libraries of approved drugs and bioactive compounds (AID 1345084). Also: nearly all actives have a fitted effect of over 55% in size. To be noted: Gynecologic cancer cell panel viability, ATPlite luminescence, 48 h; series mostly up to 57.5 µM. A digest of the protocol: (§1)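 48 h compound exposure at 37 C, 5% CO2; five-point qHTS. ATPlite luminescence readout of cell ATP.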

A further assay relates to Hek293T. The description is as above. The settings on record: Gynecologic cancer cell panel viability, ATPlite luminescence, 48 h, control line for the selectivity index; series mostly up to 57.5 µM. The method, boiled down:
as §1
(ATP-based viability assays read luminescence as a measure of living cells.)

A further assay relates to JEG-3. The assay is described as above. To be noted: Gynecologic cancer cell panel viability, ATPlite luminescence, 48 h; series mostly up to 57.5 µM. A digest of the protocol: as §1
For the next assay, the system named is OV90. Described as above. The settings on record: Gynecologic cancer cell panel viability, ATPlite luminescence, 48 h; series mostly up to 57.5 µM. The method, boiled down: as §1
In a further assay the test system is PA-1. Described as above. To be noted: Gynecologic cancer cell panel viability, ATPlite luminescence, 48 h; series mostly up to 57.5 µM. The method, boiled down:
as §1

The next assay relates to SKOV3. The description is as above. The settings on record: Gynecologic cancer cell panel viability, ATPlite luminescence, 48 h; series mostly up to 57.5 µM. A digest of the protocol: as §1
In the next assay the test system is Tov-21-G. Described as above. To be noted: Gynecologic cancer cell panel viability, ATPlite luminescence, 48 h; series mostly up to 57.5 µM. The method, boiled down: as §1
Another assay deals with Tov112D. Described as above. To be noted: Gynecologic cancer cell panel viability, ATPlite luminescence, 48 h; series mostly up to 57.5 µM. A digest of the protocol:
as §1

A short description of assay [1]: Drug repurposing screens with cells derived from glioblastoma tumor samples (AID 1345199). Also: nearly all actives have a fitted effect of over 40% in size. Also: potency is read from the fitted curve at half-maximal effect. The settings on record: GBM patient neurospheres viability, ATP luminescence, 48 h. A digest of the protocol:
(§2)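 Primary testing used CD133+ neurospheres from four GBM patients, seven concentrations, 48 h exposure and ATP-based viability; confirmation added three slower-growing patient lines.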

In a further assay the test system is astro. Described as above. The settings on record: viability, ATP luminescence, 48 h; series mostly up to 45.9 µM. The method, boiled down: as §2
Where [2] appears, read: at 45.9 µM (top of the series), tumour line B.
The mark [3] stands for this setting: at 45.9 µM (top of the series), tumour line D.
The mark [4] stands for this setting: at 46 µM (top of the series), tumour line A.
[5] abbreviates: at 46.1 µM (top of the series), tumour line C.
% is scaled to controls: 0 for no effect and ±100 for the full control effect.

Take `Nc1ccc(/C=C/c2ccc(N)cc2S(=O)(=O)O)c(S(=O)(=O)O)c1`: the activity change, negative = cytotoxicity is 9.69% [at 0.462 µM] in the assay on HeLa; 4.03% [at 0.462 µM] in the assay with Hek293T; -1.28% [at 0.462 µM] in the assay with JEG-3; 2.33% [at 0.462 µM] in the assay on OV90; 4.94% [at 0.462 µM] in the assay with PA-1; -10.7% [at 0.462 µM] in the assay with SKOV3. In addition, the figures for the activity change, negative = cytotoxicity in the assay with Tov-21-G and in the assay on Tov112D were 0.128% [at 0.462 µM] and 3.4% [at 0.462 µM], respectively. For the same compound, the activity, negative = cell killing in [1] (setting [2]) was -7.96%; in assay [1] (setting [3]), -14.3%; in assay [1] (setting [4]), -15.5%; in assay [1] (setting [5]) it was -2.52%. Further, the Potency entry in the assay with astro was “inactive”.
Regarding `COC(=O)CCc1ccc(OCC(O)CNC(C)C)cc1` (stereo not drawn), the Potency entry with HeLa, in the assay on Hek293T, in the assay on JEG-3, in the assay with OV90, in the assay with PA-1 and in the assay with SKOV3 was “inactive” throughout. The Potency result in the assay on Tov-21-G, in the assay with Tov112D and with astro was “inactive” each time. Also, the activity, negative = cell killing in [1] (setting [2]) is -6.72%; in assay [1] (setting [3]) it was -12.4%; in assay [1] (setting [5]), -12.3%.
In the case of `CCCCc1nc(Cl)c(CO)n1Cc1ccc(-c2ccccc2-c2nn[nH]n2)cc1`, the Potency entry in the assay on HeLa, in the assay on Hek293T, in the assay with JEG-3, in the assay on OV90, in the assay with PA-1 and in the assay on SKOV3 was “inactive” each time. The Potency result with Tov-21-G, in the assay on Tov112D and in the assay with astro was “inactive” in each case. Further, the results for the activity, negative = cell killing in assay [1] (setting [2]), in assay [1] (setting [3]) and in assay [1] (setting [5]) were -2.59%, -10.9% and -14.8%, respectively.
With `NC[C@H]1O[C@H](O[C@H]2[C@H](O)[C@@H](O[C@H]3O[C@H](CO)[C@@H](O)[C@H](N)[C@H]3O)[C@H](N)C[C@@H]2N)[C@H](N)[C@@H](O)[C@@H]1O`, the Potency entry in the assay with HeLa, in the assay on Hek293T, in the assay with JEG-3, in the assay with OV90, with PA-1 and in the assay on SKOV3 was “inactive” throughout. Also, the Potency entry in the assay with Tov-21-G, in the assay with Tov112D and in the assay on astro was “inactive” each time. Also, the activity, negative = cell killing is -3.08% and -15.5% in assay [1] (setting [2]); -22.4% and -15.3% in assay [1] (setting [3]); -11.7% in [1] (setting [4]); -0.491% and -12.3% in assay [1] (setting [5]).
For `CCC(=O)c1c(O)cc(O)cc1O`, the Potency result in the assay on HeLa, in the assay on Hek293T, with JEG-3, in the assay with OV90, in the assay on PA-1 and with SKOV3 was “inactive” each time. The Potency result in the assay on Tov-21-G, with Tov112D and in the assay on astro was “inactive” in each case. The activity, negative = cell killing in assay [1] (setting [2]) was -0.713%; in assay [1] (setting [3]), -16.2%; in assay [1] (setting [5]), -2.44%.
`N[C@@H](CCC(=O)N[C@@H](CS)C(=O)NCC(=O)O)C(=O)O`: the Potency entry in the assay with HeLa, in the assay with Hek293T, with JEG-3, with OV90, in the assay with PA-1 and in the assay with SKOV3 was “inactive” throughout. Further, the Potency result in the assay with Tov-21-G, in the assay with Tov112D and with astro was “inactive” each time. The activity, negative = cell killing is -10.5% in assay [1] (setting [2]), -6.47% in [1] (setting [3]), -29.7% in assay [1] (setting [4]) and 10.6% in assay [1] (setting [5]).
As for `O=C(COc1ccc(Cl)cc1)N1CCN(Cc2ccc3c(c2)OCO3)CC1`, the Potency result with HeLa, in the assay with Hek293T, with JEG-3, with OV90, in the assay with PA-1 and in the assay on SKOV3 was “inactive” each time. Besides, the Potency entry with Tov-21-G, in the assay with Tov112D and with astro was “inactive” in each case. In addition, the values for the activity, negative = cell killing in assay [1] (setting [2]) and in assay [1] (setting [3]) were -2.59% and -28.6%, respectively. Moreover, in [1] (tumour line A), the Potency is 20 µM (active).
Consider `CN1C(CCl)Nc2cc(Cl)c(S(N)(=O)=O)cc2S1(=O)=O` (stereo not drawn), for which the Potency result in the assay on HeLa, in the assay on Hek293T, in the assay with JEG-3, in the assay with OV90, with PA-1 and in the assay on SKOV3 was “inactive” in each case. In addition, the Potency result in the assay with Tov-21-G, with Tov112D and in the assay on astro was “inactive” each time. Besides, the results for the activity, negative = cell killing in assay [1] (setting [2]), in assay [1] (setting [3]) and in assay [1] (setting [5]) were -5.52%, -2.64% and -28.6%, respectively.
For the compound `CN(C(=O)CN(CCO)CC(=O)N(C)C(C)(C)Cc1ccccc1)C(C)(C)Cc1ccccc1`, the Potency entry in the assay with HeLa, in the assay on Hek293T, with JEG-3, with OV90, in the assay with PA-1 and in the assay on SKOV3 was “inactive” in each case. Also, the Potency entry with Tov-21-G, with Tov112D and in the assay on astro was “inactive” throughout. Further, the activity, negative = cell killing in [1] (at 20 µM (top of the series), tumour line C) was 7.73%; in [1] (at 21.2 µM (top of the series), tumour line B), -8.65%; in [1] (at 21.2 µM (top of the series), tumour line D), -0.577%. In addition, in [1] (tumour line A), the Potency was 10 µM (active).
As for `Cc1c(C(C)C)c(=O)n(-c2ccccc2)n1C`, the Potency result in the assay with HeLa, with Hek293T, in the assay on JEG-3, with OV90, with PA-1 and in the assay with SKOV3 was “inactive” each time. Further, the Potency entry with Tov-21-G, in the assay on Tov112D and in the assay on astro was “inactive” in each case. The activity, negative = cell killing was -4.08% in assay [1] (setting [2]), -9.96% in assay [1] (setting [3]), -22.1% in [1] (setting [4]) and -13.8% in assay [1] (setting [5]).
Take `NC(=O)CC[C@@H]1NC(=O)[C@H](Cc2ccccc2)NC(=O)[C@H](Cc2ccc(O)cc2)NC(=O)CCSSC[C@@H](C(=O)N2CCC[C@H]2C(=O)N[C@@H](CCCN=C(N)N)C(=O)NCC(N)=O)NC(=O)[C@H](CC(N)=O)NC1=O`: the Potency result in the assay on HeLa, in the assay with Hek293T, in the assay on JEG-3, with OV90, with PA-1 and in the assay with SKOV3 was “inactive” throughout. In addition, the Potency result in the assay on Tov-21-G, in the assay on Tov112D and in the assay with astro was “inactive” each time. Moreover, the activity, negative = cell killing was -2.8% and 1.21% in [1] (setting [2]); -7.07% and -4.13% in [1] (setting [3]); -24.9% and -29% in assay [1] (setting [4]); -17.6% and 1.07% in assay [1] (setting [5]).
On to `COc1ccc(C2C(=O)c3ccccc3C2=O)cc1`, for which the Potency result in the assay with HeLa, with Hek293T, in the assay with JEG-3, in the assay with OV90, in the assay on PA-1 and in the assay on SKOV3 was “inactive” throughout. The Potency entry with Tov-21-G, with Tov112D and in the assay with astro was “inactive” each time. Further, the activity, negative = cell killing is -10.6% in assay [1] (setting [2]), -14.2% in assay [1] (setting [3]) and -5.24% in assay [1] (setting [5]).
Consider `Cc1c(F)c(N2CCNC(C)C2)cc2c1c(=O)c(C(=O)O)cn2C1CC1` (stereo not drawn), for which the Potency entry in the assay on HeLa, with Hek293T, in the assay on JEG-3, in the assay with OV90, in the assay with PA-1 and with SKOV3 was “inactive” throughout. The Potency result in the assay with Tov-21-G, in the assay on Tov112D and with astro was “inactive” each time. Besides, the activity, negative = cell killing in assay [1] (setting [2]) is -3.48%; in assay [1] (setting [3]), 3.74%; in assay [1] (setting [4]), -33%; in [1] (setting [5]), -2.18%.
